# From PubChem
# This is a sample that favours compounds with a hit; in the whole collection about 4% have one here.
# UGM FP inh: M. tuberculosis UGM enzyme inhibitors, primary screen, biochemical, fluorescence polarization, single point | UDP-galactopyranose mutase (Mycobacterium tuberculosis (strain ATCC 25618 / H37Rv)), … | 0.06% of 320,000 active | purified UGM, fluorescence polarization probe displacement | inhibition, % at 10 µM | AID 504406, 2011; in the data active = inhibition above about 10%, passing the limit was not always enough
# Target sequence (P9WIQ1 whole entry, looked up): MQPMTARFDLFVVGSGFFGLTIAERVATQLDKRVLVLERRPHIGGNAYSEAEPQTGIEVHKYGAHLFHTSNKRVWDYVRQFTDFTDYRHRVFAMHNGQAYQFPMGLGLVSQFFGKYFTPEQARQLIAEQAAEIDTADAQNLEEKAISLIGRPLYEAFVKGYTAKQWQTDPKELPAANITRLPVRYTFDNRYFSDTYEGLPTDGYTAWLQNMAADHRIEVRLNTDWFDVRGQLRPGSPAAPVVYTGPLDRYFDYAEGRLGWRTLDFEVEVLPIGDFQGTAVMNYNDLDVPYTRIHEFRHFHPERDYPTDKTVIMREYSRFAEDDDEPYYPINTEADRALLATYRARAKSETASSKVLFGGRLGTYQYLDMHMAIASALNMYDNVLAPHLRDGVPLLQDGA
# Rv3671c protease: Rv3671c serine protease inhibitors, primary screen, biochemical, fluorescence polarization, M. tuberculosis H37Rv; inhibition, % at 5.96 µM; P9WHR9; 0.048% of 320,000 active; AID 2606, 2010; in the data active = inhibition above about 38%;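 also: extracellular domain of Rv3671c used as enzyme; 0% = enzyme with DMSO and 100% = no enzyme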
# Mtb FBA inh: Mtb FBA enzyme inhibitors, primary screen, biochemical, fluorescence, strain H37Rv; purified M. tuberculosis FBA, fluorescence read-out; inhibition, % at 1 µM; 2.3% of 360,000 active; AID 588726, 2011; in the data active = inhibition above about 27%;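 also: 0% = vehicle and 100% = reference inhibitor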
# RecA splice inh: Mtb RecA intein splicing inhibitors, primary screen, biochemical, fluorescence, HTS | inhibition, % (test concentration not listed) | AID 2221, 2009 | cell-free RecA intein splicing | Protein RecA (Mycobacterium tuberculosis (strain ATCC 25618 / H37Rv)), P9WHJ3 | 0.75% of 290,000 active; in the data active = inhibition above about 30%;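 also: 0% = vehicle wells and 100% = reference inhibitor control wells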
# GDH-TPI counter: GDH-TPI coupling enzyme inhibitors, primary screen, artefact control for M. tuberculosis FBA inhibitor project, biochemical, absorbance, full deck; GDH-TPI coupled enzyme counterscreen, NADH absorbance; inhibition, % at 4.8 µM; 1.2% of 360,000 active; AID 588335, 2011; in the data active = inhibition above about 30%;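 also: 0% = DMSO wells and 100% = wells lacking the enzyme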
# Mtb betalactam: beta-lactam sensitization of Mtb H37Rv, H37Rv | M. tuberculosis H37Rv growth with meropenem, percent inhibition | inhibition, % at 25 µM | 0.27% of 330,000 active | AID 434955, 2010; call rule not given here;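 also: growth measured after seven days incubation then overnight dye step; 0% = bacteria only wells and 100% = bacteria with antibiotic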
# The depositor's hits bear a star; i = inactive; ? = inconclusive; nt = not tested or not shown; + = active, no number.
SMILES,UGM FP inh,Rv3671c protease,Mtb FBA inh,RecA splice inh,GDH-TPI counter,Mtb betalactam
COc1ccc2cc(C(=O)C3CCCN(C(=O)c4cncs4)C3)ccc2c1 (stereo not drawn),0,-18,152*,nt,8,?
O=C(O)c1ccc(/C=N/Nc2ncc(C(F)(F)F)cc2Cl)cc1,-2,1,-1,-4,37*,36
O=C(NCCN1CCOCC1)c1ccc2c(c1)N(Cc1ccccc1)CCS2,0,-13,118*,-10,9,-10
CN(C)C1=NC(=O)/C(=C\c2ccccc2)S1,1,-1,-4,0,31*,41
CC(NC(=O)OC(C)(C)C)C(=O)Oc1cc2oc(=O)cc(-c3ccccc3)c2cc1Cl (stereo not drawn),0,-3,43*,-70,20,12
CCOC(=O)CSc1ccc(-c2nc3cc(C)c(C)cc3[nH]2)cn1,0,-4,24,2,23,100
CCCN(CC(=O)Nc1ccccc1C)C(=O)c1ccc2c(c1)OCO2,-2,-7,-1,nt,-3,0
Cc1cc2cc3c(=O)[nH]c(=O)[nH]c3nc2cc1C,-2,-2,nt,-5,nt,1
Cc1ccc(CN2CC(C(=O)Nc3cc(S(C)(=O)=O)ccc3Cl)CC2=O)cc1 (stereo not drawn),1,-11,6,2,7,4
O=C(N/N=C\c1ccc(Sc2ccccn2)o1)c1cccc(F)c1,2,0,-1,1,31*,nt
COCCN(CCOC)C(=S)Nc1ccccc1,3,-6,1,0,3,1
c1cn2cc(-c3ccc4c(c3)OCO4)nc2s1,2,11,9,-6,4,3
Oc1ccc(C(=Nc2ccccc2)c2ccccc2)c(O)c1,nt,nt,-2,nt,45*,nt
Nc1ccc(Cl)cc1C(=O)OCC(=O)NC1CCS(=O)(=O)C1 (stereo not drawn),-2,-5,90*,-1,17,2
CN(CC(=O)Nc1ccccc1C(=O)NC1CC1)Cc1ccc(Cl)cc1,1,2,1,nt,-6,5
CCc1ccc(-c2nc(CCl)cs2)cc1,-1,-8,-1,5,-1,15
CCc1ccccc1NC(=O)c1sc2nc(C)cc(C)c2c1N,2,-2,12,-5,15,62
CCCCCC(=O)C(=O)c1ccc(O)cc1O,2,8,10,0,46*,8
CCCC(=O)N1CC2(C)CN(C(=O)CCC)CC(CCC)(C1)C2=O,-1,0,3,-1,-1,-11
Cn1c(C(=O)N2CCc3ccccc3C2)cc2c(=O)n3ccccc3nc21,2,-2,73*,-96,10,-7
CCOC(=O)c1cc2c(=O)n3cccc(C)c3nc2n(CC(C)C)c1=NC(=O)c1ccco1,-1,6,+,i,13,-7
COc1cccc(-c2c(C(=O)N/N=C/c3ccco3)nnn2-c2nonc2N)c1,-2,1,-1,0,33*,2
COc1ccc(C2Nc3ccccc3C(=O)N2NS(=O)(=O)c2ccccc2)cc1 (stereo not drawn),5,-11,13,-2,9,-6
O=C(NCC1CCCO1)c1ccc2c(c1)N(Cc1ccccc1)CCS2 (stereo not drawn),-3,10,141*,-6,-8,4
CCOCCCNC(=O)c1c(N)n(-c2ccc(S(N)(=O)=O)cc2)c2nc3ccccc3nc12,-1,-8,33*,-29,6,4
SMILES,UGM FP inh,Rv3671c protease,Mtb FBA inh,RecA splice inh,GDH-TPI counter,Mtb betalactam
CCCc1nc2ccccc2c(=O)n1/N=C/c1ccc(O)cc1O,0,8,0,-3,31*,-8
C=CCn1c(-c2ccc(=O)n(Cc3ccccc3)c2)n[nH]c1=S,4,3,nt,-2,nt,-5
CCN(CC)c1ccc2c(c1)oc(=O)c1c(Cl)cc(=O)oc12,1,15,4,nt,35*,97
CCOC(=O)c1c(-c2ccccc2)nc2ccccn12,2,2,0,-1,1,-2
Fc1ccc(-c2ccnc3nc(N4CCN(c5ccccc5)CC4)nn23)cc1,-2,-2,-1,-1,12,-25
CSc1nc2nccc(-c3ccc(-c4ccccc4)cc3)n2n1,1,-21,153*,2,20,32
Cc1ccc(SCC(=O)c2ccc[nH]2)cc1,1,6,1,2,2,-11
COc1cc(/C=N/NC(=O)/C(=C\c2ccc([N+](=O)[O-])cc2)NC(=O)c2ccccc2)cc(OC)c1O,-4,11,-1,-1,43*,-1
O=C(O)c1ccccc1NC(=O)C1CCCO1 (stereo not drawn),4,10,5,0,2,6
COc1ccccc1N=Cc1c(C)c(C#N)c2[nH]c3ccccc3n2c1=O,1,4,9,-2,0,100
O=C(C=Cc1ccccc1)c1c[nH]c2ccccc2c1=O,nt,nt,-2,nt,38*,nt
CN(C)c1ccc(/C=N/N2C(=S)SC(C)(C)C2N(O)C(=O)Nc2ccc([N+](=O)[O-])cc2)cc1 (stereo not drawn),2,8,0,-2,51*,-7
Nc1ccnn1Cc1ccncc1,0,-1,-3,1,2,2
c1ccc2c(-c3cn4ccccc4n3)c[nH]c2c1,-1,0,nt,7,nt,-6
Cc1c(CC(=O)O)c(=O)oc2cc3c(cc12)CCC(C)(C)O3,0,5,+,-2,25,2
CCOC(=O)[C@H]1[C@H]2COc3ccc(Br)cc3[C@@H]2N2C(=O)CN(CC3CCCO3)C(=O)[C@@]12C (stereo partly drawn),0,0,0,nt,-7,-8
CCOc1cc(/C=C2\C(=O)N(c3cccc(C(=O)O)c3)N=C2C(F)(F)F)ccc1OCC(=O)Nc1ccccc1OC,1,-1,nt,33*,nt,-2
C=CCn1c(O)c(C(C)=NCc2cc(OC)cc(OC)c2)c(=O)[nH]c1=O,-1,-7,-7,-1,14,0
Cc1cc(NCCCN2CCOCC2)n2c(nc3ccccc32)c1C#N,2,-7,+,-144,3,-3
COc1ccc2c(c1)c1ncn(CC3CCCO3)c(=O)c1n2C (stereo not drawn),-3,-2,+,-3,15,-1
CCOc1cc(/C=N/NC(=O)c2cccnc2)ccc1O,0,9,-10,-1,38*,-1
O=C(CCCN1C(=O)/C(=C/c2ccccc2)SC1=S)Nc1ccccc1O,-1,-16,-3,0,20,4
c1ccc(COc2ccc(Nc3ncnc4nc[nH]c34)cc2)cc1,3,9,0,4,4,51
Cc1ccc(/C=N/Nc2nc3ccccc3[nH]2)s1,1,-1,1,9,39*,7
